Laboratory results published in PubChem BioAssay (Tox21).
Inconclusive results are not listed. Calls of active or inactive are those of the source. Unless noted, the call rests on the fitted dose curve; in most records, active means well fitted cell-killing curve with a large enough effect in the repeat runs; inconclusive means weak or mixed curves, or effect the other way; inactive means no such curve, though single readings can be large or run the other way.

Target: Glucocorticoid receptor (Homo sapiens) (UniProt P04150)
Sequence (P04150 whole entry, looked up): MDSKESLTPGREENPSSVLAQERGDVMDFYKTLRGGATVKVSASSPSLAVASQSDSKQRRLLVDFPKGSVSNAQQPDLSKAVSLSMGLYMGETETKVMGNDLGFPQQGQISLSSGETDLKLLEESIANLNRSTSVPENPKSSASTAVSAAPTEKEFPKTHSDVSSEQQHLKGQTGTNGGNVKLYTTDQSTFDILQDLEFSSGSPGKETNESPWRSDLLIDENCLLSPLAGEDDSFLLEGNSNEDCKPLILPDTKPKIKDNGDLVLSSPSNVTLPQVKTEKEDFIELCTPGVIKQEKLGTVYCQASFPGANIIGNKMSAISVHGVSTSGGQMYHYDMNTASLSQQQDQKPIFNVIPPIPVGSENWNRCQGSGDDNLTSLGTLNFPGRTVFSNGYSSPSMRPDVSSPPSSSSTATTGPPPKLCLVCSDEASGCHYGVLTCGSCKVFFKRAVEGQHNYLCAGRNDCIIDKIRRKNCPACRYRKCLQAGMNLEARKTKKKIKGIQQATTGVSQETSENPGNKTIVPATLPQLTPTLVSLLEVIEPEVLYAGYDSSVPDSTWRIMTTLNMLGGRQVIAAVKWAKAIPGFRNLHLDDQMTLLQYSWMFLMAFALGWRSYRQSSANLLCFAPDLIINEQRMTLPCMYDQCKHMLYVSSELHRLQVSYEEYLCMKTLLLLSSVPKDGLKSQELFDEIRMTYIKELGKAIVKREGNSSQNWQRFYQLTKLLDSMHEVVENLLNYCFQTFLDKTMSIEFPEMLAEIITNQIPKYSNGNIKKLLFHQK
Test: qHTS assay to identify small molecule agonists of the glucocorticoid receptor (GR) signaling pathway (AID 720691; active means well fitted activation curve with a large enough effect in the signal ratio in the repeat runs, not every such curve was filed as active; the % refers to the signal ratio; further: potency means the concentration at half of the fitted maximal effect)
Conditions: GR-bla HeLa, beta-lactamase reporter ratio, 18 h; series mostly up to 62.4 µM; activation: at the top concentration
Method in brief: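 A HeLa cervical cancer line expressing GR and a glucocorticoid response element-driven beta-lactamase gene is treated with compounds for 18 h; LiveBLAzer B/G FRET substrate is then applied and fluorescence read.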
On the % scale 0 is the no-effect control and ±100 the full control effect.

Row | SMILES | activation | Potency
1 | CC1COc2ccccc2N1 (stereo unspecified) | -2.45% (inactive) | 
2 | CC(C)(C)OC(=O)c1ccc(O)cc1 | 0.0682% (inactive) | 
3 | CC(C)OC(=O)CCCCC(=O)OC(C)C | 0.122% (inactive) | 
4 | CC(C)CC(=O)O | -5.2% (inactive) | 
5 | CCCCCCCCC1CCC(=O)O1 (stereo unspecified) |  | 43.6 µM (active)
6 | Cc1cccc2nccnc12 | 1.82% (inactive) | 
7 | CN1C(C)(C)CCCC1(C)C | -2.36% (inactive) | 
8 | C[C@@H]1O[C@@H](O[C@@H]2[C@@H](O)[C@H](OCCc3ccc(O)c(O)c3)O[C@H](CO[C@@H]3O[C@H](CO)[C@@H](O)[C@H](O)[C@H]3O)[C@H]2OC(=O)/C=C/c2ccc(O)c(O)c2)[C@H](O)[C@H](O)[C@H]1O | -9.23% (inactive) | 
9 | CCCCCCOc1ccccc1C(N)=O | -8.1% (inactive) | 
10 | Nc1ncnc(Nc2ccccc2)n1 | -3.31% (inactive) | 
11 | BrCc1cccc(Oc2ccccc2)c1 | -6.58% (inactive) | 
12 | CCOC(=O)CC(=O)c1ccccc1 | 0.494% (inactive) | 
13 | Cc1c(I)c(=O)n(-c2ccccc2)n1C | 0.209% (inactive) | 
14 | COc1ccc(S(=O)(=O)N2c3ccc(Cl)cc3[C@@](O)(c3ccccc3Cl)[C@H]2C(=O)N2CCC[C@@H]2C(N)=O)cc1OC | -7.97% (inactive) | 
15 | O=C1c2ccccc2C(=O)C1c1ccccc1 | -1.5% [at 29.2 µM] (inactive) | 
16 | BrCCCCCBr | -1.31% [at 79.2 µM] (inactive) | 
17 | CN(CCOc1ccc(NS(C)(=O)=O)cc1)CCc1ccc(NS(C)(=O)=O)cc1 |  | 7.56 µM (active)
18 | O=C(c1ccc(O)cc1)c1ccc(O)c(O)c1O | -5.55% [at 79.2 µM] (inactive) | 
19 | O=C(O)c1cc(Br)c(O)c(Br)c1 | -2.17% (inactive) | 
20 | O=C1c2ccccc2C(=O)N1CCl | 0.189% (inactive) | 
21 | NCCN1CCOCC1 | 0.851% (inactive) | 
22 | C=COCCOCCOCCOC=C | 4.99% (inactive) | 
23 | CCOc1cc([N+](=O)[O-])c(OCC)cc1N1CCOCC1 | 4.18% (inactive) | 

Target: Glucocorticoid receptor (Homo sapiens) (UniProt P04150)
Test: qHTS assay to identify small molecule antagonists of the glucocorticoid receptor (GR) signaling pathway (AID 720692; active means well fitted inhibition curve with a large enough effect in the signal ratio in the repeat runs, not every such curve was filed as active; the % refers to the signal ratio)
Conditions: GR-bla HeLa, beta-lactamase FRET ratio, dexamethasone-stimulated, 18 h; series mostly up to 58.5 µM; activity change, negative = inhibition: at the top concentration
Method in brief: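 GRE-bla HeLa line, dex-stimulated (5 nM final). Compound exposure 18 h, 37 C. Beta-lactamase FRET read after 2 h RT substrate.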

Row | SMILES | activity change, negative = inhibition
24 | CC1COc2ccccc2N1 (stereo unspecified) | -0.199% (inactive)
25 | CC(C)CC(=O)O | -18.1% (inactive)
26 | O=C(O)C(=O)Cc1ccccc1 | -1.38% (inactive)
27 | c1ccc2nccnc2c1 | -12.9% [at 78.9 µM] (inactive)
28 | CCOC(=O)CC(=O)c1ccccc1 | 0.0567% (inactive)
29 | O=C(O)c1cc(Br)c(O)c(Br)c1 | 9.35% (inactive)
30 | O=C1c2ccccc2C(=O)N1CCl | -1.28% (inactive)
31 | NCCN1CCOCC1 | -2% (inactive)
32 | C=COCCOCCOCCOC=C | 7.2% (inactive)

Tested on: not listed separately
Test: qHTS assay to identify small molecule antagonists of the glucocorticoid receptor (GR) signaling pathway - cell viability counter screen (AID 720693); further: nearly all actives have a fitted effect of over 55% in size
Conditions: GR-bla HeLa viability, CellTiter-Glo luminescence, 18 h, with 5 nM dexamethasone present; series mostly up to 58.5 µM; viability change, negative = cytotoxic: at the top concentration

Row | SMILES | viability change, negative = cytotoxic | outcome
33 | CCC(CC)CO | 7.59% (inactive) | 
34 | NCCS |  | inactive
35 | CC(C)(C)OC(=O)c1ccc(O)cc1 | -0.943% (inactive) | 
36 | CCCCCCCCC1CCC(=O)O1 (stereo unspecified) | 1.37% (inactive) | 
37 | Cc1cccc2nccnc12 | -3.16% (inactive) | 
38 | CCCCCOC(=O)CCC | -5.47% (inactive) | 
39 | CN1C(C)(C)CCCC1(C)C | 16.9% (inactive) | 
40 | C[C@@H]1O[C@@H](O[C@@H]2[C@@H](O)[C@H](OCCc3ccc(O)c(O)c3)O[C@H](CO[C@@H]3O[C@H](CO)[C@@H](O)[C@H](O)[C@H]3O)[C@H]2OC(=O)/C=C/c2ccc(O)c(O)c2)[C@H](O)[C@H](O)[C@H]1O | 0.739% (inactive) | 
41 | O=C(O)C(=O)Cc1ccccc1 | 18.4% (inactive) | 
42 | O=C(NCCN1CCOCC1)c1ccc(Cl)cc1 |  | inactive
43 | Nc1ncnc(Nc2ccccc2)n1 | 5.55% (inactive) | 
44 | C=C(C)C(=O)OCC(C)(C)COC(=O)C(=C)C | 4.22% (inactive) | 
45 | c1ccc2nccnc2c1 | -9.23% [at 78.9 µM] (inactive) | 
46 | COc1ccc(Br)c(C)c1 | 0.269% [at 78.9 µM] (inactive) | 
47 | COC(=O)C1CC(=O)C(C(=O)OC)CC1=O (stereo unspecified) | -6.7% [at 7.04 µM] (inactive) | 
48 | Cc1c(I)c(=O)n(-c2ccccc2)n1C | 1.08% (inactive) | 
49 | COc1ccc(S(=O)(=O)N2c3ccc(Cl)cc3[C@@](O)(c3ccccc3Cl)[C@H]2C(=O)N2CCC[C@@H]2C(N)=O)cc1OC | 0.897% (inactive) | 
50 | O=C1c2ccccc2C(=O)C1c1ccccc1 | 14.3% [at 27 µM] (inactive) | 
51 | BrCCCCCBr | -5.75% [at 78.9 µM] (inactive) | 
52 | CC(C)C[C@H](NC(=O)CNC(=O)[C@H](Cc1ccc(O)cc1)NC(=O)[C@H](CO)NC(=O)[C@H](Cc1c[nH]c2ccccc12)NC(=O)[C@H](Cc1cnc[nH]1)NC(=O)[C@@H]1CCC(=O)N1)C(=O)N[C@@H](CCCN=C(N)N)C(=O)N1CCC[C@H]1C(=O)NCC(N)=O (stereo in doubt) | 0.647% (inactive) | 
53 | O=C(c1ccc(O)cc1)c1ccc(O)c(O)c1O | -5.9% [at 78.9 µM] (inactive) | 
54 | Nc1ccc(S(=O)(=O)Nc2ccc(Cl)nn2)cc1 |  | inactive
55 | OCCN(CCO)c1cccc(Cl)c1 | 5.35% (inactive) | 

Tested on: not listed separately
Test: qHTS assay for identifying genotoxic compounds that show differential cytotoxicity against isogenic chicken DT40 cell lines with known DNA damage response pathways - wild type cell line (AID 743012); further: nearly all actives have a fitted effect of over 60% in size; further: potency means the concentration at half of the fitted maximal effect
Conditions: DT40 wild type chicken cells viability, CellTiter-Glo, 40 h; series mostly up to 68.4 µM; activity change, negative = cytotoxicity: at the top concentration
Method in brief: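 300 wt DT40 cells/well; cpd (DMSO) pintool-transferred after ~0.5 h at 37 C/5% CO2; 40 h incubation; CellTiter-Glo added, 30 min RT; luminescence read.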

Row | SMILES | activity change, negative = cytotoxicity | Potency
56 | CCC(CC)CO | -5.66% (inactive) | 
57 | NCCS | 11.1% (inactive) | 
58 | CC(C)(C)OC(=O)c1ccc(O)cc1 | 13.8% (inactive) | 
59 | CCCCCCCCC1CCC(=O)O1 (stereo unspecified) | -2.15% (inactive) | 
60 | CCCCCOC(=O)CCC | 7.64% (inactive) | 
61 | CN1C(C)(C)CCCC1(C)C | 0.54% (inactive) | 
62 | CCCCCCOc1ccccc1C(N)=O |  | 23.7 µM (active)
63 | O=C(O)C(=O)Cc1ccccc1 | -25.5% (inactive) | 
64 | O=C(NCCN1CCOCC1)c1ccc(Cl)cc1 |  | inactive
65 | Nc1ncnc(Nc2ccccc2)n1 | 1.02% (inactive) | 
66 | C=C(C)C(=O)OCC(C)(C)COC(=O)C(=C)C | 5.85% (inactive) | 
67 | c1ccc2nccnc2c1 | 4.06% [at 95 µM] (inactive) | 
68 | COc1ccc(Br)c(C)c1 | -1.49% [at 95 µM] (inactive) | 
69 | COC(=O)C1CC(=O)C(C(=O)OC)CC1=O (stereo unspecified) | -1.23% [at 8.52 µM] (inactive) | 
70 | CCOC(=O)CC(=O)c1ccccc1 | 1.89% (inactive) | 
71 | Cc1c(I)c(=O)n(-c2ccccc2)n1C | 2.52% (inactive) | 
72 | COc1ccc(S(=O)(=O)N2c3ccc(Cl)cc3[C@@](O)(c3ccccc3Cl)[C@H]2C(=O)N2CCC[C@@H]2C(N)=O)cc1OC | -14.8% (inactive) | 
73 | O=C1c2ccccc2C(=O)C1c1ccccc1 | -0.696% [at 31.4 µM] (inactive) | 
74 | BrCCCCCBr | 19.7% [at 95 µM] (inactive) | 
75 | CC(C)C[C@H](NC(=O)CNC(=O)[C@H](Cc1ccc(O)cc1)NC(=O)[C@H](CO)NC(=O)[C@H](Cc1c[nH]c2ccccc12)NC(=O)[C@H](Cc1cnc[nH]1)NC(=O)[C@@H]1CCC(=O)N1)C(=O)N[C@@H](CCCN=C(N)N)C(=O)N1CCC[C@H]1C(=O)NCC(N)=O (stereo in doubt) | 3.57% (inactive) | 
76 | O=C1c2ccccc2C(=O)N1CCl | -2.93% (inactive) | 
77 | NCCN1CCOCC1 | 10.2% (inactive) | 
78 | Nc1ccc(S(=O)(=O)Nc2ccc(Cl)nn2)cc1 |  | inactive
79 | C=COCCOCCOCCOC=C | 25.9% (inactive) | 
80 | OCCN(CCO)c1cccc(Cl)c1 | 1.54% (inactive) | 
81 | CCOc1cc([N+](=O)[O-])c(OCC)cc1N1CCOCC1 | 16.9% (inactive) | 
